From PubChem BioAssay (Tox21)
Inconclusive results are not listed. Where a call stands in place of a potency, no number is given. A number with no mark means an inactive call. The source made the active and inactive calls. Calls follow the shape of the dose curve; as a rule, active = well fitted cell-killing curve with a large enough effect in the repeat runs; inconclusive = weak or mixed curves, or effect the other way; inactive = flat fitted curve, though single readings scatter.

assay: cAMP Responsive Elements (CRE) small molecule antagonists, cell-based qHTS assay: qHTS cell viability counter screen (AID 2060913); conditions: CRE-bla HEK293T viability, CellTiter-Glo luminescence, 5 h; series mostly up to 92.4 µM; also: nearly all actives have a fitted effect of over 40% in size
Summary of the method: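 CRE-bla HEK293T cells were seeded in assay medium with 10% dialyzed FBS, incubated 18 hrs at 37 C, then exposed to compounds plus 0.25 uM final NKH477 for 3 hrs. Viability was read by CellTiter-Glo luminescence after 30 min, in the same wells.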

Compound | Potency | viability change, negative = cytotoxic
C/C=C/CO | inactive | 
CN1CCC(OC(c2ccccc2)c2ccccc2)CC1 | inactive | 
O=C(O)CCS | inactive | 
CC(Cl)C(Cl)Cl (stereo not given) | inactive | 
COc1cc(C(=O)OC(COCCC(C)C)CN2CCOCC2)cc(OC)c1OC (stereo not given) | inactive | 
CC(C)OP(=O)(CP(=O)(OC(C)C)OC(C)C)OC(C)C | inactive | 
O=[N+]([O-])c1cccc(S(=O)(=O)O)c1 | inactive | 
C[C@H](CCC(=O)O)[C@H]1CC[C@H]2[C@@H]3[C@H](O)C[C@@H]4C[C@H](O)CC[C@]4(C)[C@H]3C[C@H](O)[C@]12C | inactive | 
COc1ccc(-c2ccc3cc(C(=O)O)ccc3c2)cc1C12CC3CC(CC(C3)C1)C2 | inactive | 
c1ccc(SCCSc2ccccc2)cc1 | inactive | 
CCOC(=O)COc1cc(-n2ncc(C(F)(F)F)c(C)c2=O)c(F)cc1Cl | inactive | 
c1ccc(CNCc2ccccc2)cc1 | inactive | 
CCC[Si](OC)(OC)OC | inactive | 
CCCCCOC(=O)c1ccc(O)cc1 | inactive | 
COc1cc(C(C)=O)ccc1OCCCN1CCC(c2noc3cc(F)ccc23)CC1 | inactive | 
NC12CC3CC(CC(C3)C1)C2 | inactive | 
CCCCC(CC)COC(=O)C(C#N)=C(c1ccccc1)c1ccccc1 (stereo not given) | inactive | 
O=C(O)C[C@H](NC(=O)OCc1ccccc1)C(=O)O | inactive | 
c1cc(C(c2ccc(OCC3CO3)cc2)C(c2ccc(OCC3CO3)cc2)c2ccc(OCC3CO3)cc2)ccc1OCC1CO1 (stereo not given) | inactive | 
CC(=O)OCC(C)C | inactive | 

Compound | Potency | viability change, negative = cytotoxic
CC/C=C\CC1=C(C)CCC1=O | inactive | 
CC(C)CCCCCCN | inactive | 
COC(=O)c1ccc(C)cc1 | inactive | 
C=COCCOCCOC=C | inactive | 
C1CCC2=NCCCN2CC1 | inactive | 
Oc1ccc(C2CNCCc3c2cc(O)c(O)c3Cl)cc1 (stereo not given) | inactive | 
Cc1ccccc1 | inactive | 
Nc1nc(=O)n([C@@H]2O[C@H](CO)[C@@H](O)[C@@H]2F)cc1I | inactive | 
C=C1CC[C@H]2O[C@]2(C)CC[C@@H]2[C@@H]1CC2(C)C | inactive | 
CC(=O)NCCCS(=O)(=O)O | inactive | 
CCNc1nc(N)nc(Cl)n1 | inactive | 
CCCC(=O)OCC | inactive | 
CNC(=S)NC | inactive | 
Cn1cnc2c1c(=O)[nH]c(=O)n2C | inactive | 
CCOC(=O)c1c(N)sc2c1CCN(Cc1ccccc1)C2 | inactive | 
CO/N=C(\C(=O)O)c1csc(NC(=O)CCl)n1 | inactive | 
CSc1ccc(O)cc1C | inactive | 
CCO | inactive | 
O=C(CCCN1CCN(c2ccccn2)CC1)c1ccc(F)cc1 | inactive | 
BrC/C=C/CBr |  | 15.6% [at 18.9 µM]
